Source: PubChem BioAssay (Tox21)
Results filed as inconclusive are left out. Activity calls are given as the source filed them. Calls come from the whole dose curve; as a rule, active = well fitted curve in the direction sought with a large enough effect in the repeat runs; inconclusive = weak or mixed curves; inactive = no such curve, though single readings can be large; an effect the other way counts as inactive or inconclusive.

Tests used:
[1] = qHTS RealTime-Glo MT Cell Viability Assay in HEK293 cells - 32 hour (AID 1224868); note: top concentration of the series differs between compounds; nearly all actives have a fitted effect of over 50% in size
Method in brief: (§1)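 Nonlytic real-time viability readout: viable cells convert prosubstrate to NanoLuc substrate, giving luminescence proportional to live cell number. HEK293, 600 cells/well, compound added after 5 h, continuous culture at 37 C.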

[2] = A CellTox Green Cytotoxicity Assay to monitor cytotoxicity in HEK293 cells - 0 hour (AID 1224869); note: nearly all actives have a fitted effect of over 50% in size
Method in brief: (§2)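 Dead-cell fluorescence measured kinetically: asymmetric cyanine dye, HEK293, 600 cells/well, 5 h settle, 23 nL cpd/DMSO, 37 C, reads 0–40 h every 8 h.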

[3] = qHTS RealTime-Glo MT Cell Viability Assay in HepG2 cells - 40 hour (AID 1224870); note: nearly all actives have a fitted effect of over 50% in size
Method in brief: (§3)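 Real-time viability: cells seeded at 600 per well together with NanoLuc and cell-permeant prosubstrate, compounds added after 5 h incubation. Luminescence tracked at 0, 8, 16, 24, 32 and 40 h of exposure.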

[4] = A CellTox Green Cytotoxicity Assay to monitor cytotoxicity in HEK293 cells - 40 hour (AID 1224871); note: nearly all actives have a fitted effect of over 45% in size
Method in brief: as §2

[5] = qHTS RealTime-Glo MT Cell Viability Assay in HEK293 cells - 16 hour (AID 1224872); note: top concentration of the series differs between compounds; nearly all actives have a fitted effect of over 50% in size
Method in brief: as §1

[6] = qHTS RealTime-Glo MT Cell Viability Assay in HepG2 cells - 8 hour (AID 1224873); note: nearly all actives have a fitted effect of over 55% in size
Method in brief: as §3

[7] = qHTS RealTime-Glo MT Cell Viability Assay in HEK293 cells - 40 hour (AID 1224874); conditions: RealTime-Glo luminescence, stronger effect = lower value; note: nearly all actives have a fitted effect of over 50% in size
Method in brief: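 600 HEK293 cells per well, dispensed already mixed with RealTime-Glo MT reagents. Compound dosing came 5 h later. The same wells were read for luminescence at 0, 8, 16, 24, 32 and 40 h of exposure at 37 C.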

[8] = A CellTox Green Cytotoxicity Assay to monitor cytotoxicity in HEK293 cells - 24 hour (AID 1224875); note: series mostly up to about 77 µM; nearly all actives have a fitted effect of over 45% in size
Method in brief: as §2

[9] = A CellTox Green Cytotoxicity Assay to monitor cytotoxicity in HepG2 cells - 16 hour (AID 1224876); note: nearly all actives have a fitted effect of over 45% in size
Method in brief: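 First, HepG2 cells (600/well) mixed with reagent were plated; second, after 5 h at 37 C they received compounds via pintool; third, fluorescence was measured at 0 h through 40 h at 8 h intervals.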

[10] = qHTS RealTime-Glo MT Cell Viability Assay in HepG2 cells - 32 hour (AID 1224877); note: nearly all actives have a fitted effect of over 55% in size
Method in brief: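 Luminescence read-out: viable HepG2 cells reduce a prosubstrate to a NanoLuc substrate, giving a signal proportional to live cell number. Reads taken at 0, 8, 16, 24, 32 and 40 h of compound exposure at 37 C.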
% is set by controls: 0 for no effect and ±100 for the full control effect.

CCCCC(CC)CCC(CC(C)C)OS(=O)(=O)O (centres undefined)
inactive: outcome [1] | outcome [2] | outcome [3] | Potency [4] | outcome [5] | outcome [6] | max response [7] -2.38% | Potency [8] | Potency [9] | outcome [10]

CC(C)C(=O)Nc1cccc(C2CN3CCSC3=N2)c1 (centres undefined)
inactive: outcome [1] | outcome [2] | outcome [3] | Potency [4] | outcome [5] | outcome [6] | max response [7] 0.0338% | Potency [8] | Potency [9] | outcome [10]

COCc1nnc(-c2ccc[n+]([O-])c2)n1-c1c(Cl)c(Cl)cc2[nH]c(=O)c(=O)[nH]c12
inactive: outcome [1] | outcome [2] | outcome [3] | Potency [4] | outcome [5] | outcome [6] | max response [7] -6.51% | Potency [8] | Potency [9] | outcome [10]

C/C=C(\C)C=O
inactive: outcome [1] | outcome [2] | outcome [3] | Potency [4] | outcome [5] | outcome [6] | max response [7] 8.23% | Potency [8] | Potency [9] | outcome [10]

CNC(C)=O
inactive: outcome [1] | outcome [2] | outcome [3] | Potency [4] | outcome [5] | outcome [6] | max response [7] -0.0492% | Potency [8] | Potency [9] | outcome [10]

CCNC(=O)C(C)OC(=O)Nc1ccccc1 (centres undefined)
inactive: outcome [1] | outcome [2] | outcome [3] | Potency [4] | outcome [5] | outcome [6] | max response [7] -1.79% | Potency [8] | Potency [9] | outcome [10]

CC(C)c1cc(C(C)C)cc(C(C)C)c1
inactive: outcome [1] | outcome [2] | outcome [3] | Potency [4] | outcome [5] | outcome [6] | max response [7] 5.73% | Potency [8] | Potency [9] | outcome [10]

CCCCCCCCCCCCCCCC/C=C/C1CC(=O)OC1=O (centres undefined)
inactive: outcome [1] | outcome [2] | outcome [3] | Potency [4] | outcome [5] | outcome [6] | max response [7] -0.0124% | Potency [8] | Potency [9] | outcome [10]

CC(C)(Sc1cc(C(C)(C)C)c(O)c(C(C)(C)C)c1)Sc1cc(C(C)(C)C)c(O)c(C(C)(C)C)c1
inactive: outcome [1] | outcome [2] | outcome [3] | Potency [4] | outcome [5] | outcome [6] | max response [7] 3.52% | Potency [8] | Potency [9] | outcome [10]

N=C(N)S(=O)O
inactive: outcome [1] | outcome [2] | outcome [3] | Potency [4] | outcome [5] | outcome [6] | max response [7] 11.7% | Potency [8] | Potency [9] | outcome [10]

c1cc2ccc3ccc4ccc5cccc6c(c1)c2c3c4c56
inactive: activity change, negative = cytotoxic [1] 0.861% [at 2.72 µM] | cytotoxicity [2] -4.63% [at 2.72 µM] | activity change, negative = cytotoxic [3] -2.6% [at 2.72 µM] | cytotoxicity increase [4] -13.8% [at 2.72 µM] | activity change, negative = cytotoxicity [5] -0.658% [at 2.72 µM] | viability change, negative = cytotoxic [6] 0.803% [at 2.72 µM] | max response [7] 1.82% | activity change [8] -12.1% [at 2.72 µM, stronger effect = higher value] | cytotoxicity increase [9] -15.3% [at 2.72 µM] | activity change, negative = cytotoxic [10] -3.43% [at 2.72 µM]

CCCCNCC
inactive: outcome [1] | outcome [2] | outcome [3] | Potency [4] | outcome [5] | max response [7] -1.39% | Potency [8] | Potency [9] | outcome [10]

C=CCCCCCCCCCCCCCC
inactive: activity change, negative = cytotoxic [1] -0.171% [at 15.8 µM] | cytotoxicity [2] -0.258% [at 15.8 µM] | activity change, negative = cytotoxic [3] -8.43% [at 15.8 µM] | cytotoxicity increase [4] 0.351% [at 15.8 µM] | activity change, negative = cytotoxicity [5] -2.4% [at 15.8 µM] | max response [7] 0.625% | activity change [8] -0.0594% [at 15.8 µM, stronger effect = higher value] | cytotoxicity increase [9] 2.79% [at 15.8 µM] | activity change, negative = cytotoxic [10] -5.43% [at 15.8 µM]

CCCCCCCCOCCC#N
inactive: outcome [1] | outcome [2] | outcome [3] | Potency [4] | outcome [5] | max response [7] -1.56% | Potency [8] | Potency [9]

Clc1ccc2c(c1)Nc1ccccc1S2
inactive: outcome [1] | outcome [2] | outcome [3] | Potency [4] | outcome [5] | outcome [6] | max response [7] -17.2% | Potency [8] | outcome [10]

Nc1cc(S(=O)(=O)O)ccc1O
inactive: outcome [1] | outcome [2] | outcome [3] | Potency [4] | outcome [5] | outcome [6] | max response [7] 14.9% | Potency [8] | Potency [9] | outcome [10]

CC1=C(O)C(=O)CO1
inactive: outcome [1] | outcome [2] | outcome [3] | Potency [4] | outcome [5] | max response [7] 0.017% | Potency [8] | Potency [9] | outcome [10]

CCCCCCCCCCCCCCBr
inactive: outcome [1] | outcome [2] | outcome [3] | Potency [4] | outcome [5] | max response [7] -1.85% | Potency [8] | Potency [9] | outcome [10]

O=C(O)P(=O)(O)O
inactive: outcome [1] | outcome [2] | outcome [3] | Potency [4] | outcome [5] | max response [7] 10.7% | Potency [8] | Potency [9] | outcome [10]

CCO[Si](CC(C)C)(OCC)OCC
inactive: outcome [1] | outcome [2] | outcome [3] | Potency [4] | outcome [5] | outcome [6] | max response [7] -8.56% | Potency [8] | outcome [10]

CC1(C)S[C@@H]2[C@H](NC(=O)Cc3ccccc3)C(=O)N2[C@H]1C(=O)O (tested in a mixture with another compound)
inactive: outcome [1] | outcome [2] | outcome [3] | Potency [4] | outcome [5] | max response [7] -2.11% | Potency [8] | Potency [9] | outcome [10]

CCCCCCCC(=O)N(C)C
inactive: outcome [1] | outcome [2] | outcome [3] | Potency [4] | outcome [5] | outcome [6] | max response [7] 4.49% | Potency [8] | outcome [10]
